Assay results taken from PubChem BioAssay (NCATS).
Inconclusive results are not listed. The source made the active and inactive calls. Calls follow the shape of the dose curve; as a rule, active = well fitted inhibition curve with a large enough effect; inconclusive = small, poorly fitted or top-dose-only effect; inactive = no such curve, though single readings can be large or run the other way.

Assay: qHTS to identify inhibitors of the type 1 interferon - major histocompatibility complex class I in skeletal muscle: primary screen against the NCATS Mechanism Interrogation Plate v5.0 (MIPE) Libary (AID 1347411); also: nearly all actives have a fitted effect of over 65% in size;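 as to activity change, negative = inhibition: plate controls were vehicle for no effect and reference inhibitor for full effect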
Settings: iHSKM cells + IFN-b, HiBiT-tagged MHC-I luminescence, 24 h; series mostly up to 45.8 µM; activity change, negative = inhibition: at the top concentration
Outline: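 IFN-beta-driven (4 ng/ml) HLA-B-HiBit expression in CRISPR-tagged C25cl48 myoblasts; compounds 11-pt, 1:3, max 46 uM, 24 hr exposure; lytic NanoLuc complementation luminescence.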
Potency is read from the fitted curve at half-maximal effect.

Compound	activity change, negative = inhibition	Potency
Cc1cc2c(F)c(Oc3ncnn4cc(OCC(C)OC(=O)C(C)N)c(C)c34)ccc2[nH]1 (centres undefined)	-30% (inactive)	
O=C(Nc1cccnc1)c1cc(-c2ccnc(F)c2)ccc1OCc1ccccc1	-23.7% (inactive)	
CCNC1(C(N)=O)CCN(c2ncnc3c2nc(-c2ccccc2Cl)n3-c2ccc(Cl)cc2)CC1	-96.7% (inactive)	
FC(F)(F)c1ccc(/C=C/c2nc(COc3ccc(CCCCn4ccnn4)cc3)co2)cc1	-19.1% (inactive)	
COC(=O)Nc1cc(Nc2cc(NC3CC3)c3ncc(C#N)n3n2)c(Cl)c(N2CCN(C)CC2)c1		4.66 µM (active)
C[C@@H]1COCCN1c1cc(=O)n2c(n1)N(Cc1cncc(Cl)c1)[C@H](C(F)(F)F)CC2	-6.81% (inactive)	
CCC[C@H](N[C@H]1CCc2cc(F)cc(F)c2C1)C(=O)Nc1cn(C(C)(C)CNCC(C)(C)C)cn1	-12.6% (inactive)	
Cc1c(F)ccc(C(=O)Nc2cc([N+](=O)[O-])ccc2N2CCN(C)CC2)c1Cl	-4.76% (inactive)	
O=c1[nH]c([C@@H]2CCCN2)nc2c1oc1ccc(Cl)cc12	9.71% (inactive)	
COc1cccc(-c2cc(F)ccc2C2Cc3nc(N)nc(C)c3C(=O)N2)n1 (centres undefined)		0.0587 µM (active)
COC(C)(C)CCn1nc(Nc2c(C)cccc2C)c2cnc(Nc3ccc(OCCN4CCCC4)c(F)c3)nc21		11.7 µM (active)
Cc1[nH]c(/C=C2\C(=O)Nc3ccc(F)cc32)c(C)c1C(=O)NCCN1CCCC1		10.2 µM (active)
CN1CC[C@@H](c2c(O)cc(O)c3c(=O)cc(-c4ccc(C(F)(F)F)cc4Cl)oc23)[C@@H]1CO		13.1 µM (active)
CC[C@@H](C)Nc1cc(C(=O)NC2CC3CC[C@@H](C2)N3c2ccc(C(=O)C3CC3)cn2)c(C)cc1C(N)=O (some centres undefined)		0.117 µM (active)
Cn1cc(-c2ccc(F)c(C(F)(F)F)c2)nc1C1CCN(c2ncnc3[nH]ncc23)CC1	-29.1% (inactive)	
O=C(Nc1ccnc(NC(=O)C2CC2)c1)c1c(Cl)cccc1Cl	-76.2% (inactive)	
Cc1cnc(-c2ccccc2C(C)C)nc1NCc1ccc(-n2ccnn2)cc1	-20.6% (inactive)	
Cc1nnc(C[C@@H]2C=C(c3ccc(Cl)cc3)c3ccccc3-n3c(C)nnc32)o1	-34.9% (inactive)	
Cc1cccc(CC(=O)N2CCc3c2ccc(-c2cn(C)c4ncnc(N)c24)c3F)n1	-45.7% (inactive)	
NCCOc1cc(C(=O)Nc2cc(OCCN)c3ccccc3n2)nc(C(=O)Nc2cc(OCCN)c3ccccc3n2)c1	-29.7% (inactive)	
CCCCNc1ncc(-c2ccc(CN3CCOCC3)cn2)c(NC2CCC(O)CC2)n1 (centres undefined)	-28.6% [at 15.5 µM] (inactive)	
O=C(NCC(=O)N1CCCC1)Nc1ccc2cnccc2c1	-1.05% (inactive)	
CC(/C=C/C(=O)NO)=C\[C@@H](C)C(=O)c1ccc(N(C)C)cc1		2.08 µM (active)
C=CC(=O)Nc1ccc2ncnc(Nc3cccc(Br)c3)c2c1		11.7 µM (active)
COc1cccc(OCCCN)c1-c1cc(Nc2cnc(C#N)cn2)n[nH]1		6.58 µM (active)
Cn1cc(-c2cnn3c(N)c(Br)c(C4CCCNC4)nc23)cn1 (centres undefined)	-70.8% (inactive)	
NC(=O)c1ccccc1Nc1ccnc(Nc2cccc(O)c2)n1		4.66 µM (active)
Cc1c(NC(=O)c2cc3c(s2)CCCC3)cccc1-c1cn(C)c(=O)c(Nc2ccc(C3C(=O)N(C)CCN3C)cc2)n1 (centres undefined)	-16.6% (inactive)	
O=C1NC(=O)C(c2cnc3ccccn23)=C1c1cn2c3c(cc(F)cc13)CN(C(=O)N1CCCCC1)CC2		18.6 µM (active)
